From PubChem BioAssay (NCI)
Compounds without any hit were thinned out: in the full panel of roughly 79,000, 15% have a hit. Cut-off read from the data, not from the text of the source: active = growth inhibition above about 70%; inactive = the rest.

Columns and labels:
[1] = NCI Yeast Anticancer Drug Screen. Data for the rad50 strain (AID 155);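 note: 0% = growth of vehicle-only cultures of the same strain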; conditions: S. cerevisiae rad50 strain growth inhibition; at 50.0 µM; stronger effect = higher value
How it was run: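 Relative growth inhibition (compound vs vehicle) was measured in yeast with a defined repair-gene alteration.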

[2] = NCI Yeast Anticancer Drug Screen. Data for the mec2-1 strain (AID 157); conditions: S. cerevisiae mec2-1 strain, at 50.0 µM, stronger effect = higher value
How it was run: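 mec2-1 yeast strain, carrying an alteration in DNA damage repair or cell cycle control, was exposed to compounds; growth inhibition was measured relative to vehicle-treated controls.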

[3] = NCI Yeast Anticancer Drug Screen. Data for the sgs1 mgt1 strain (AID 161);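 note: 0% = growth of cultures given vehicle only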; conditions: S. cerevisiae sgs1 mgt1 strain, at 50.0 µM, stronger effect = higher value
How it was run: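 Compounds are added to genetically altered yeast, and growth is compared with cultures given vehicle alone to give percent inhibition.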

[4] = NCI Yeast Anticancer Drug Screen. Data for the cln2 rad14 strain (AID 165);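 note: 0% = growth equal to vehicle treated cultures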; conditions: S. cerevisiae cln2 rad14 strain, at 50.0 µM, stronger effect = higher value
How it was run: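 Yeast carrying cln2 and rad14 alterations (cell cycle control and DNA damage repair) were exposed to compounds. Growth inhibition was measured against vehicle-treated controls.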

[5] = NCI Yeast Anticancer Drug Screen. Data for the bub3 strain (AID 167); conditions: S. cerevisiae bub3 mutant strain, at 50.0 µM, stronger effect = higher value
How it was run: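 Screening used yeast with an engineered genetic alteration affecting cell cycle control. Compound-exposed cultures were compared with vehicle cultures, and reduced growth was taken as inhibition.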

[6] = NCI Yeast Anticancer Drug Screen. Data for the mlh1 rad18 strain (AID 175); conditions: S. cerevisiae mlh1 rad18 strain growth inhibition; at 50.0 µM; stronger effect = higher value
How it was run: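 Growth inhibition of the yeast strain was measured after compound exposure and expressed relative to vehicle-treated controls. The strain carries defined defects in DNA damage repair.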

Measured: growth inhibition

O=P1(O)c2ccccc2Oc2ccccc21
inactive: [1] -4% | [2] -2.2% | [3] 7.45% | [4] 2.9% | [5] -0.95% | [6] -44.5%

NC1CCCCC1N.O=NN1CCCCCC1(P(=O)([O-])[O-])P(=O)([O-])[O-].[Na+].[Pt+2]
inactive: [1] -34.9% | [2] 20% | [3] -14.6% | [4] -19.3% | [5] -12.6% | [6] -10.4%

CSc1nc(-c2ccc([N+](=O)[O-])cc2)oc1/N=C/c1ccc([N+](=O)[O-])cc1
inactive: [1] -8.45% | [2] -9.65% | [3] -14.6% | [4] -29.1% | [5] 3% | [6] 4.35%

Cc1cc([N+](=O)[O-])ccc1NC(=O)OC(C)C
inactive: [1] -12.6% | [2] -30.2% | [3] 3.05% | [4] 8.8% | [5] 1.35% | [6] -9.35%

CCCC(CNC(C)=O)(c1ccccc1)C1CCCCC1 (stereo not drawn)
inactive: [1] -10.7% | [2] 6.9% | [3] 3.15% | [4] 27.9% | [5] 11.2% | [6] 16.1%

Cc1ccc(N=C2OC(=O)c3ccccc32)cc1
inactive: [1] -3.8% | [2] -4% | [3] 0.1% | [4] -39.5% | [5] 9.9% | [6] 32.7%

CC(=O)OCC1CC=CCC1C (stereo not drawn)
inactive: [1] 5.35% | [2] -15.7% | [3] -10.2% | [4] 1.75% | [5] 2.75% | [6] 1.5%

Cc1ccc(S(=O)(=O)O)c2c([N+](=O)[O-])cccc12
inactive: [1] -8.85% | [2] 6.75% | [3] -11.1% | [4] -32.4% | [5] -9.85% | [6] -22.6%

NNS(=O)(=O)c1cccc(S(=O)(=O)NN)c1
inactive: [1] -13.9% | [2] 12.3% | [3] -3.2% | [4] -4.25% | [5] 5.35% | [6] 5.3%

C=C1CC2(CCC3C4CC=C5CC(O)CCC5(C)C4CCC32C)OC1=O (stereo not drawn)
inactive: [1] 2.9% | [2] 11.7% | [3] 6.45% | [4] 46.3% | [5] 8.15% | [6] 15.2%

O=C1c2ccccc2C(=O)N1CC(O)CCl (stereo not drawn)
inactive: [1] -21.3% | [2] -30.4% | [3] -0.45% | [4] 12% | [5] -14.5% | [6] -26.5%

COc1cc2cc3c4cc(OC)c(OC)cc4cc[n+]3c(CCC(=O)O)c2cc1OC (tested in a mixture with another compound)
inactive: [1] 10.4% | [2] -2.75% | [3] -8.25% | [4] -4% | [5] 9.35% | [6] -0.1%

O=C(O)c1c[nH]c(=O)[nH]c1=O
inactive: [1] 1.25% | [2] -5.4% | [3] 1.25% | [4] -5.55% | [5] 0.65% | [6] -7.5%

COc1cccc(N(CN2C(=O)CCC2OC)C(C)=O)c1 (stereo not drawn)
inactive: [1] 4.2% | [2] 7.35% | [3] 12.9% | [4] 19.3% | [5] -7.35% | [6] -31.4%

COc1ccc2nc(NCCNCCO)cc(NCCNCCO)c2c1
inactive: [1] -12.2% | [2] -3.25% | [3] 1.2% | [4] 4.65% | [5] -0.75% | [6] 11.3%

O=[N+]([O-])c1cc(Br)ccc1N1CCCC1
inactive: [1] -8.7% | [2] 4.2% | [3] 4.05% | [4] -11.7% | [5] -2.3% | [6] -6.85%

COc1cc(O)c2c(=O)c(O)c(-c3ccc(O)c(O)c3)oc2c1
inactive: [1] 3.15% | [2] -24.1% | [3] 13.7% | [4] 9.05% | [5] -11.8% | [6] -10.6%

O=C(Nc1cccc(Cl)c1)OCC#CCOC(=O)Nc1cccc(Cl)c1
inactive: [1] -4% | [2] 11.6% | [3] 1.95% | [4] -10.8% | [5] 0.85% | [6] 11.2%

CC[N+](C)(CC)CCOC(=O)C(c1ccccc1)C(O)C1CCCCC1 (stereo not drawn)
inactive: [1] 29.8% | [2] -5.45% | [3] 3.8% | [4] 17.3% | [5] -0.3% | [6] 8.75%

C/C(=N\O)c1cccc[n+]1Cc1ccccc1
inactive: [1] 12.2% | [2] 12.7% | [3] -15.8% | [4] -21.6% | [5] 17.8% | [6] -3.6%

Cc1cc(CO)c(O)c(CN(CC(=O)O)CC(=O)O)c1
inactive: [1] 20.2% | [2] -14.9% | [3] 5.9% | [4] -1.4% | [5] 21.6% | [6] -0.7%

Cc1ccc2cc(CCCC(=O)O)ccc2c1
inactive: [1] 43.4% | [2] 25.8% | [3] 38.7% | [4] 31.6% | [5] 40.9% | [6] 24.9%

COc1c(Cl)cc(Cl)cc1C(c1cc(Cl)cc(Cl)c1OC)C(Cl)(Cl)Cl
inactive: [1] -3.25% | [2] -6.1% | [3] 4.6% | [4] -5% | [5] -3.6% | [6] 7.1%

CCOCCOC(=O)OCCOCC
inactive: [1] 10.3% | [2] 1.9% | [3] 22.4% | [4] -4.3% | [5] 12.1% | [6] 28%

O=[N+]([O-])c1ccc(CCCc2ccc([N+](=O)[O-])cc2)cc1
inactive: [1] 39.6% | [2] 7.35% | [3] 58.9% | [4] -41.2% | [5] 11.6% | [6] 15.1%

c1ccc(C(c2ccc3c(c2)CCCC3)C(c2ccccc2)(c2ccccc2)c2ccccc2)cc1 (stereo not drawn)
inactive: [1] -0.05% | [2] -0.05% | [3] 4.7% | [4] 16.5% | [5] -3.65% | [6] 25.4%

Nc1ccc(CP(=O)(O)O)cc1
inactive: [1] -8.4% | [2] 14.8% | [3] -3.65% | [4] -8.1% | [5] 16.1% | [6] 24.9%

O=[N+]([O-])c1c(Cl)cc(Cl)c([N+](=O)[O-])c1-c1ccccc1
inactive: [1] -17.1% | [2] 9.1% | [3] -14.3% | [4] 7.75% | [5] 14.2% | [6] -31.7%

CC(=O)CC(C)(C)S(=O)(=O)c1ccc(C)cc1
inactive: [1] 4% | [2] -5.05% | [3] 24.4% | [4] -26.4% | [5] 11.8% | [6] 5.05%

N=C(N)/N=C(/C=C/c1ccccc1)CC1OC(=O)c2ccccc21 (stereo not drawn)
inactive: [1] -6.95% | [2] -10.7% | [3] -22.6% | [4] -2.85% | [5] -28.8% | [6] -24.3%

Cc1cccc(N(CCOS(C)(=O)=O)CCOS(C)(=O)=O)c1
inactive: [1] -8.6% | [2] -2.2% | [3] 14% | [4] -47.4% | [5] -5.2% | [6] -10.9%

COc1cc2c(c3c1c(=O)c1ccccc1n3C)C=CC(C)(C)O2
inactive: [1] 10.9% | [2] -13.9% | [3] 22.7% | [4] 11.2% | [5] 4.75% | [6] 9.9%

c1ccc2c(c1)oc1ccc3nsnc3c12
inactive: [1] 7.25% | [2] -7.45% | [3] 13.8% | [4] -1.45% | [5] 20.1% | [6] -10.3%

O=C1c2c(O)cccc2C(C(=O)CCCCC(=O)C2c3cccc(O)c3C(=O)c3c(O)cccc32)c2cccc(O)c21
inactive: [1] 1.75% | [2] 15.2% | [3] 27.3% | [4] 17.1% | [5] 17.2% | [6] 1.05%

CCCCCCCCCCCC1=C(O)C(=O)C(Br)=C(O)C1=O
inactive: [1] 39.6% | [2] 14.3% | [3] 44.9% | [4] 19.1% | [5] -9.65% | [6] 49.9%

C=CCCCCOCOCCOC
inactive: [1] 13.7% | [2] 17.6% | [3] 5.8% | [4] 0.5% | [5] 0.15% | [6] -28.4%

N=C(N)n1[nH]c2c(c1=O)CCCC2
inactive: [1] 5.6% | [2] 6.75% | [3] -12.1% | [4] 6.25% | [5] 2.85% | [6] -19.4%

COc1ccc2nc(C)cc(N/N=C/c3cccc(C)n3)c2c1
inactive: [1] 3.95% | [2] -19.2% | [3] -1.55% | [4] -0.8% | [5] -29.8% | [6] -22.1%
